Experimental data reported in PubChem BioAssay (NCI).
About 83,000 compounds went through this panel and 20% of them were active in at least one assay; those are over-represented in the sample as a whole.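 96-well plates, one dose, 48 hours. Percent growth reported; active if below 10.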 A number with no mark means an inactive call. Activity calls are given as the source filed them.

system: UO-31 renal; test: NCI-60 one-dose screen, 48 h (100 = growth as untreated, 0 = no growth, -100 = all killed); conditions: 10 µM unless noted

Structure (SMILES)	growth
Fc1ccc(C2CC(c3cccc(Nc4ccncc4)c3)=NN2c2ccccc2)cc1 (stereo not drawn)	62.8%
COc1ccc2c(c1)OC1=C(C(=O)OC1)C2c1cc(OC)c(OC)c(OC)c1 (stereo not drawn)	51.5%
COc1ccncc1C#Cc1cncc(C(=O)Nc2ccc(CN3CCN(C)CC3)c(C(F)(F)F)c2)c1	11.7%
Clc1cc(Cl)cc(N2N=C(c3cccc(Nc4ccncc4)c3)CC2c2ccc(Br)cc2)c1 (stereo not drawn)	52.1%
CN1CCN(C(=O)[C@]2(C)CC[C@]3(C)CC[C@]4(C)C(=CC(=O)[C@@H]5[C@@]6(C)CCC(=O)NC(C)(C)[C@@H]6CC[C@]54C)[C@@H]3C2)CC1	71.8%
COc1ccc(-c2nc(SCC(C)C)nc(N/N=C(/C)c3ccc(OC)c(OC)c3)c2C#N)cc1	54.4%
CC(=O)NCCCS(=O)(=O)O	83.9%
COc1cc2nc(-c3ccc(C#N)cc3)[nH]c(=O)c2cc1OC	97.4%
O=C1Nc2c(ccc(Cl)c2Cl)/C1=C/c1ccccn1	73.3%
CN1CCN(c2ccc(NC3=C(Cl)C(=O)c4ncccc4C3=O)cc2C#N)CC1	-34.9% (active)
COc1ccc(NS(=O)(=O)c2ccc(C)cc2)c([N+](=O)[O-])c1	86.3%
Cc1ccc(C2CC(c3cccc(Nc4ccncc4)c3)=NN2c2ccccc2)cc1 (stereo not drawn)	-100% (active)
COc1cc(-c2nc3occn3c2-c2ccnc(NCCNS(=O)(=O)c3ccc(Cl)cc3)n2)ccc1F	36.4%
C[C@]12CCc3nc(Nc4cccc(O)c4)sc3C1=CC[C@@H]1[C@@H]2CC[C@]2(C)/C(=N\NC(N)=S)CC[C@@H]12	-37.1% (active)
CCN(CC)CCCC(C)Nc1cc(-c2cccc(OC(F)(F)F)c2)nc2ccc(N3CCCC3)cc12 (stereo not drawn)	23.7%
Nc1nnc2cc(Cl)ccc2n1	89.8%
OC1(c2ccc(Cl)c(C(F)(F)F)c2)CCN(CCCC(c2ccc(F)cc2)c2ccc(F)cc2)CC1	-65.7% (active)
Clc1ccc(N2N=C(c3cccc(Nc4ccncc4)c3)CC2c2ccccc2)cc1 (stereo not drawn)	83.1%
CC1=NNC(=O)C1CCC(=O)N/N=C(\C)c1ccc2ccccc2c1 (stereo not drawn)	84.8%
COc1c(Cl)cc(Cl)c2ccc(C=C3C(=O)N(C)C(=O)N(C)C3=O)nc12	96%
Cn1c(COC(=O)NCCN2CCOCC2)nc2c(N3CCOCC3)nc(-c3ccccc3)nc21	-100% (active)
COc1ccc(C(O)c2cc3c(N)c(C(=O)Nc4ccc(Br)cc4)sc3nc2C)cc1 (stereo not drawn)	43%
O=c1[nH]c2c(s1)CCCC2CN1CCCCC1 (stereo not drawn)	89.3%
